The list is not random: actives were taken first. Their share in the collection is about 3.7%.
HepG2 tox: counter-screen for TGF-b inhibitors: cytotoxicity in HepG2 cells. HepG2 CAGA-GFP viability, ATP luminescence, 18 h. Potency, µM (highest dose often 46.1 µM), usual class: cytotoxic. 0.76% of 410,000 active
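CellTiter-Glo luminescence gave cytotoxicity after 18 hours at 37 degrees C. The cells were HepG2 CAGA-GFP in 1% FBS DMEM, stimulated with 500 pg/mL TGF-beta after compound addition. %Activity was normalised to no-cell wells (complete cell-killing) and DMSO (no toxicity), and curves were fitted and classified.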
TGFb inhibitor: blocks TGF-b signaling; AID 588855; 1.2% of 410,000 active; Potency, µM (doses to about 46.1 µM), most hits filed as inhibitors; HepG2 CAGA-GFP TGF-b/SMAD3 reporter, GFP fluorescence, 18 h; TGF-beta stimulated, 500 pg/mL final; further: nearly all actives have a fitted effect of over 65% in size
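Cell-based qHTS in HEPG2 carrying a CAGA-GFP Smad reporter; compounds added before 500 pg/mL final TGF-beta, 18 h incubation at 37 degrees C, GFP fluorescence quantified per cell by imaging cytometry.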
ATXN2 expr inh: reduces ATXN2 reporter expression in HEK-293 cells. HEK-293 ATXN2-luciferase reporter, luminescence, 24 h. Potency, µM (titrated, usually from 57 µM), most hits filed as inhibitors. 0.72% of 360,000 active; further: nearly all actives have a fitted effect of over 55% in size
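qHTS (up to 57 uM final) was run with 24 h compound exposure of reporter cells at 37 °C. Each well was multiplexed: SteadyGlo luminescence measured ATXN2-luciferase expression after a fluorogenic Gly-Phe-AFC viability readout (25 uM final).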
GLP1R inv ag: inverse agonists of human GLP-1 receptor | Potency, µM (highest dose often 38.3 µM), usual class: inhibitors | HEK293 GLP-1R CRE-luciferase, luminescence, 24 h; GLP-1R form is constitutively active | 1.6% of 410,000 active; further: nearly all actives have a fitted effect of over 55% in size
Target sequence (P43220 whole entry, looked up): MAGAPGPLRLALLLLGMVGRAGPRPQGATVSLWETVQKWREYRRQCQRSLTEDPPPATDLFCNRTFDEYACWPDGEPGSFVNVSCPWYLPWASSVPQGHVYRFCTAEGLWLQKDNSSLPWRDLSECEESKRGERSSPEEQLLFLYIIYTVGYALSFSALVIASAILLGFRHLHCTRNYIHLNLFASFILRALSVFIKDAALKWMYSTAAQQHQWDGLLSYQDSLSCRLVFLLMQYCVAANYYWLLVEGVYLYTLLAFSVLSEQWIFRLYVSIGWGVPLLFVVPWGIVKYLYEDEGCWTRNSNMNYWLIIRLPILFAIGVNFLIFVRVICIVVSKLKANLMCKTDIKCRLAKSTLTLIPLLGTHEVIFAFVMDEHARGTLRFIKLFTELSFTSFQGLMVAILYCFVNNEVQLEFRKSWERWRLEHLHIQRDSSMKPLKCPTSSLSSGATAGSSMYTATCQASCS
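Using stably transfected HEK293 (constitutively active GLP-1R, cAMP-luciferase reporter), compounds were incubated 24 hr and luciferase measured by luminescence.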
S2 tox: viability counter-screen for ATXN expression inhibitors | 0.49% of 400,000 active | AID 651635 | S2 cells (HEK-293 line with an ATXN2-luciferase reporter) viability, CellTiter-Fluor protease fluorescence, 24 h | Potency, µM (top dose mostly 56.7 µM), hits mostly cytotoxic; further: nearly all actives have a fitted effect of over 40% in size
GLP-1R agonist: agonists of human GLP-1 receptor. P43220. AID 624172. Potency, µM (series often up to 45.6 µM), most hits filed as activators. 0.007% of 380,000 active. HEK293 GLP-1R CRE-luciferase, luminescence, 4-6 h; cells express a hypersensitive GLP-1R form
A number is an active result; 0 = inactive; ? = inconclusive; - = no result given; ! = a repeat was not active; [ ] = another dose, or the depositor's remark. The call rests on the fitted dose curve; in most records, active means well fitted curve in the direction sought with a large enough effect; inconclusive means small, poorly fitted or top-dose-only effect, or another doubt; inactive means no such curve, though single readings can be large; an effect the other way counts as inactive or inconclusive.

SMILES | HepG2 tox | TGFb inhibitor | ATXN2 expr inh | GLP1R inv ag | S2 tox | GLP-1R agonist
Cc1cc(NC(c2cccnc2)c2ccc3cccnc3c2O)no1 (stereo not drawn) | 0 | 0 | 3.98µM | ? | 0 | 0
COc1ccccc1N(C)S(=O)(=O)c1ccc(Cl)c(C(=O)N2CCC2)c1 | 0 | 0 | 0 | 0 | 0 | 0
COc1cccc(NC(=O)Cn2c(CCC(=O)O)ccc2-c2ccc(C)cc2)c1 | 16µM | ? | - | 0 | 0 | 0
CCN1CCN(c2cc(-c3ccc(F)cc3)c3c(n2)CCCCCC3)CC1 | - | - | 0 | - | ? | 0
O=C1CC(O)(C(F)F)Oc2ccc3ccccc3c21 (stereo not drawn) | 0 | 0 | 0 | 0 | 0 | 0
CC(C)(C)c1ccc(N/N=C(\C#N)S(=O)(=O)C(C)(C)C)cc1 | 0 | ? | 0 | ? | ? | 0
CCC1(C2CCN(Cc3cccc4ccccc34)CC2)NC(=O)N(Cc2ccc3c(c2)OCO3)C1=O (stereo not drawn) | - | - | - | - | 0 | -
COc1ccc(C(=O)C/C(=C\C(=O)c2ccc(C)cc2)c2ccccc2)cc1 | 0 | ? | ? | 4.5µM | ? | 0
COc1cccc(-c2nn(-c3ccc(C)cc3)cc2C(=O)N(C)CC(=O)Nc2cccc(F)c2)c1 | 0 | ? | 0 | 7.1µM | 0 | 0
CCN(c1ccc(OC)cc1)S(=O)(=O)c1ccc(-c2cc(C)no2)s1 | 0 | 0 | - | 7.9µM | ? | 0
CCn1c2ccccc2c2cc(N)ccc21 | 0 | 0 | 0 | ? | ? | 0
Cc1ccc(Nc2nc(N)nc(CSc3nc4ccccc4s3)n2)cc1 | 0 | 13µM | ? | ? | - | 0
CCCCCCCCCCCCCCCC(=O)O[C@H]1[C@@H](O)[C@@H](O)[C@@H]([C@H](NC(=O)[C@@H]2C[C@@H](CCC)CN2C)[C@H](C)Cl)O[C@@H]1SC | - | - | ? | - | ? | 0
COc1ccc(CN2CCCC(n3cc(C(=O)NC4CCCC4)nn3)C2)c(O)c1 (stereo not drawn) | - | - | - | - | 0 | -
C[C@@H]1CN([C@H](C)CO)S(=O)(=O)c2ccc(Br)cc2O[C@@H]1CN(C)Cc1ccc(-c2ccccc2)cc1 | 0 | 15.8µM | ? | ? | ? | 0
COc1ccc(C(=O)c2[nH]c(N)c(C(=O)NCCc3c[nH]c4ccccc34)c2-c2ccccc2Br)cc1 | - | - | ? | 0 | - | 0
CC1CC(=O)C2=C(C1)Nc1ccccc1SC2c1ccc(F)cc1 (stereo not drawn) | 0 | 0 | - | ? | 0 | 0
CCC(C)Sc1ccc(-c2nc3cc(C)ccn3c2NC2CCCCC2)cc1 (stereo not drawn) | 0 | ? | 0 | 10µM! | ? | 0
O=C1OC(c2cc(I)c(O)c(I)c2)(c2cc(I)c(O)c(I)c2)c2ccccc21 | - | - | - | - | - | 0
CN(C)CCCn1c(=O)n(Cc2ccco2)c(=O)c2c3c(sc21)CCCCC3 | 13µM | ? | 0 | 4.5µM | 0 | 0
COc1ccc(OC)c(/C=C2\C=Cc3ccccc32)c1 | 0 | ? | - | - | - | -
COc1ccc(CN(C)CC2CCCN(CCc3ccc(F)cc3)C2)cc1OC (stereo not drawn) | 0 | 0 | - | 11µM | ? | 0
Cc1cc(C)cc(NC(=O)C(=S)NCc2ccccc2)c1 | 0 | 0 | 0 | 11µM | 0 | 0
CC(=O)Nc1ccc(NC(=O)CCCSc2nc3ccccc3[nH]2)cc1 | 0 | 0 | 0 | 0 | 0 | 0
COc1ccccc1NC(=O)Nc1nc(C(N)C2CCCCC2)cs1 (stereo not drawn) | 11µM | ? | ? | ? | ? | 0
SMILES | HepG2 tox | TGFb inhibitor | ATXN2 expr inh | GLP1R inv ag | S2 tox | GLP-1R agonist
COc1ccc(C(=O)/C=C/C(=O)N(CC(=O)NC2CCCCC2)Cc2ccccc2OC)c(O)c1 | 0 | ? | 21µM | 0 | - | 0
CCCCC[C@H](C)N1C[C@H](COCc2ccccc2)Oc2cc(N3CC[C@H](O)C3)ccc2S1(=O)=O | - | - | 0 | ? | ? | 0
C[C@@H]1CN([C@H](C)CO)S(=O)(=O)c2ccc(Br)cc2O[C@@H]1CN(C)Cc1ccc(C(=O)O)cc1 | 0 | 0 | 0 | 0 | 0 | 0
Cc1cc(-c2nc3ccccc3s2)ccc1N | 0 | ? | 0 | 7.9µM | 0 | 0
Cc1cc(Nc2ccccc2)n(-c2ccccc2)n1 | 0 | 0 | 0 | 0 | 0 | 0
CN(C)CCNc1nc(-c2ccco2)c2c(c1C#N)CC(C)(C)OC2 | 0 | 0 | 0 | 0 | 0 | 0
C[N+]1=C(/C=C/Nc2ccccc2Cl)C(C)(C)c2ccccc21 | 0 | ? | 0 | 0 | 0 | 0
CC1=CC(C)(C)Nc2ccc(OC(=O)CCN3C(=O)c4ccccc4C3=O)cc21 | 0 | ? | 25µM | 0 | - | 0
CCC[C@]1(CCc2ccccc2)CC(O)=C([C@H](CC)c2cccc(NS(=O)(=O)c3ccc(C(F)(F)F)cn3)c2)C(=O)O1 | - | - | - | - | - | 0
O=C(N/N=C1\CCCc2c1[nH]c1ccc(Cl)cc21)c1ccncc1 | 0 | 0 | ? | 7.1µM | 0 | 0
Fc1ccc(C(CCCn2nnc(-c3cccnc3)n2)c2ccc(F)cc2)cc1 | 0 | ? | 0 | 10µM | 0 | 0
COc1cc(CN(C)CC2CCCN(CCc3ccccc3F)C2)cc(Cl)c1OC (stereo not drawn) | 0 | 0 | ? | ? | 18µM | 0
Cc1nn2c(NCCN(C)C)c3c(nc2c1-c1ccccc1)CCCC3 | 0 | 11.2µM | 0 | ? | - | 0
Cc1ccc(S(=O)(=O)N2CCCN(c3nc(-c4cccs4)nc4ccccc34)CC2)cc1 | 0 | ? | - | - | - | -
Cc1ccc(S(=O)(=O)NC2CCCc3ccccc32)cc1C (stereo not drawn) | 0 | 0 | 0 | 5µM | 0 | 0
NS(=O)(=O)c1ccc(CCNC(=O)c2ccc([N+](=O)[O-])s2)cc1 | 20µM | ? | 0 | 0 | 0 | 0
CC(=O)NC(c1cc(Cl)c2ccccc2c1O)C(C)C (stereo not drawn) | 0 | 0 | 0 | - | 0 | 0
COc1cccc(NC(=O)CSc2nnc3scc(-c4ccc(Cl)cc4)n23)c1 | 0 | 0 | 0 | 0 | 0 | -
CCOc1ccc(/C=C/c2nc(C#N)c(NC(C)CC)o2)cc1 (stereo not drawn) | 0 | 0 | - | 0 | - | -
NC(=O)[C@@H]1CC2(CC(c3cccc(NC(=O)COc4ccc(Cl)cc4)c3)=NO2)CN1C(=O)COc1ccc(Cl)cc1 (stereo partly drawn) | 0 | ? | ? | 11µM | ? | 0
CC(C)(C)c1ccc(S(=O)(=O)N[C@H]2CC[C@@H](n3cc(C(=O)N4CCCC4)nn3)CC2)cc1 | - | - | - | - | 0 | -
CNc1cccnc1C=NNC(N)=S | 0 | ? | ? | 0 | 0 | 0
O=C(Nc1cccc(F)c1)N1CCN(C/C=C/c2ccccc2)CC1 | 0 | ? | 0 | 8.9µM | 0 | 0
CCCNC(=O)C1=CC(c2ccc3c(c2)OCO3)=NS(=O)(=O)N1C | 0 | 0 | 0 | 0 | ? | -
COc1cc(NC(=O)c2cc(Cl)ccc2Cl)ccc1-c1cc2ccccc2oc1=O | 0 | 0 | 0 | 0 | 0 | 0
COC(=O)[C@]1(Cc2ccccc2)N[C@H](c2ccc(-c3cccc(Cl)c3)c(OC)c2)[C@@H]2C(=O)N(C)C(=O)[C@@H]21 | 0 | 0 | 0 | 3.2µM | 0 | 0
CCOc1ccc(NC(=O)c2ccc(NC(=S)NC3CC3)cc2)cc1 | 0 | 0 | 0[11.3 µM] | 0 | 0 | 0

From PubChem BioAssay
